Composite z-score and z-score data for five compounds are collected here from PubChem BioAssay.

Active and inactive are the calls of the source.

The nature of experiment [1]: small molecules captured by biotinylated probe aFSTL3 – biochemical, small-molecule microarray, fluorescence 635/667, stem cell growth factor project, primary screen (AID 1064).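 Also: measures binding of the biotinylated anti-FSTL3 antibody to printed compounds.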 Conditions: higher = more signal.
A short description of experiment [2]: binders from COS7 lysate, DM2A8 probe, primary screen, torsin A project, cell lysate, small-molecule microarray, fluorescence 635/667 (AID 1065). Conditions: higher = more signal, COS7 lysate expressing mutant human TOR1A.
Experiment [3] is described as follows: small molecules captured by biotinylated probe aFGF2 – biochemical, small-molecule microarray, fluorescence 635/667, stem cell growth factor project, primary screen (AID 1067).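 Also: measures binding of biotinylated aFGF2 protein to printed compounds on slides; z-score merges feature fluorescence and signal-to-noise across triplicate slides.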 Conditions: higher = more signal.
Experiment [4] is described as follows: small molecules captured by biotinylated probe aFGF10 – biochemical, small-molecule microarray, fluorescence 635/667, stem cell growth factor project, primary screen (AID 1071).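 Also: score merges 667 nm spot intensity and signal to noise from triplicate slides.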 Conditions: higher = more signal.
Experiment [5] deals with Neurogenic locus notch homolog protein 2 (Homo sapiens) (UniProt Q04721). As to the kind of experiment: small molecules binding Notch2 protein – biochemical, small-molecule microarray, 635 nm fluorescence, stem cell growth factors, primary screen (AID 1073). As to conditions: higher = more signal.
Experiment [6] deals with Pro-neuregulin-1, membrane-bound isoform (Homo sapiens) (UniProt Q02297). As to the kind of experiment: small molecules binding neuregulin-1 protein – biochemical, small-molecule microarray, fluorescence 635/667, psychiatric disease protein project, primary screen (AID 1075).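 Also: score combines 667 nm spot fluorescence with signal to noise.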 As to conditions: NRG1 binding, 635 nm fluorescence, higher = more signal.
Chain of Pro-neuregulin-1, membrane-bound isoform (Homo sapiens) (Q02297 whole entry, looked up, the tested form may be a part, canonical isoform): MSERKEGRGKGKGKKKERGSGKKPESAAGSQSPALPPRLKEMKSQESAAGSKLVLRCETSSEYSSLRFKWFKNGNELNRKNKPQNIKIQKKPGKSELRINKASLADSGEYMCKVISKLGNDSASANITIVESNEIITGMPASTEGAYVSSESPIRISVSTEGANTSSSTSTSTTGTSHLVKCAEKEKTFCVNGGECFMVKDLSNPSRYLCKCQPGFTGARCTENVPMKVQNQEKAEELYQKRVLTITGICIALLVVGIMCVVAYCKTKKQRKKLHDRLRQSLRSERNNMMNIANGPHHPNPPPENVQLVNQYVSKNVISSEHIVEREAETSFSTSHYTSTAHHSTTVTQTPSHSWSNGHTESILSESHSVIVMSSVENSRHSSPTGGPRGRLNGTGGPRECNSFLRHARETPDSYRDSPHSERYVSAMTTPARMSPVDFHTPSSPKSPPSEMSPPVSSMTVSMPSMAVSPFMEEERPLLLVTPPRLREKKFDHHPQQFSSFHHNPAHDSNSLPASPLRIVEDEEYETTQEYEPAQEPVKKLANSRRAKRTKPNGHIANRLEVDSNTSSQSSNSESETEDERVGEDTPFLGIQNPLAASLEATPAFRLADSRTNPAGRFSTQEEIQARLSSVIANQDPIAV
Experiment [7] has as its system Neuregulin-1 EGF-like domain. As to the kind of experiment: small molecules binding NRG1 EGF domain – biochemical, small-molecule microarray, 635 nm fluorescence, primary screen (AID 1081).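 Also: binding of the protein to compounds printed on small-molecule microarray slides.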 As to conditions: higher = more signal.
Experiment [8] in a line: FRG1 expression reporter modulators in myotubes – cell-based, C2C12 myotubes, firefly/Renilla luciferase, luminescence, FRG1 inhibition for FSHD, primary screen (AID 1084). As to conditions: FRG1 promoter luciferase, higher = more signal, called active from +8 up or from −8 down.
The nature of experiment [9]: small molecules captured by biotinylated probe aFST – biochemical, small-molecule microarray, fluorescence 635/667, stem cell growth factor project, primary screen (AID 1086).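 Also: score merges 667 nm fluorescence with signal-to-noise of each printed compound spot.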 As to conditions: higher = more signal.
Experiment [10] is described as follows: binders of probe aHhip on microarray, primary screen, stem cell growth factor project, biochemical, small-molecule microarray, fluorescence 635/667 (AID 1087).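 Also: score merges spot fluorescence at 667nm with spot signal to noise ratio.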 Conditions: higher = more signal.
Experiment [11] concerns PRMT1 (protein arginine N-methyltransferase 1). As to the kind of experiment: small molecules binding arginine methyltransferase PRMT1 – biochemical, small-molecule microarray, 635 nm fluorescence, primary screen (AID 1088).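 Also: binding of Prmt1 protein to compounds spotted on small-molecule microarray slides.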 As to conditions: higher = more signal.
The nature of experiment [12]: growth effects on S. cerevisiae YJM789 – YJM789 clinical isolate, OD600, 24 h, basal, primary screen (AID 1089).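 Also: growth of clinical yeast isolate S. cerevisiae YJM 789 seeded 1000 cells per well; test concentration not given here.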 Conditions: higher = more signal, called active from +8 up or from −8 down.
Experiment [13] can be described thus: S. pombe growth modifiers, basal conditions – strain 972, OD600, 24 h, no modulator, primary screen (AID 1090).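 Also: basal condition with compound alone and no growth modifier present; test concentration not given here.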 As to conditions: S. pombe 972 growth, higher = more signal, called active from +8 up or from −8 down.
A short description of experiment [14]: budding yeast growth modifiers under rapamycin – strain BY4716, OD600, 96 h, primary screen (AID 1091). Also: test concentration not given here. As to conditions: S. cerevisiae BY4716 + rapamycin, higher = more signal, called active from +8 up or from −8 down.
The target of experiment [15] is Torsin-1A-interacting protein 2 (Homo sapiens) (UniProt Q8NFQ8). As to the kind of experiment: small molecules binding lysate-expressed LULL1 – cell lysate, human LULL1 lysate, 635/667 nm fluorescence, primary screen (AID 1092).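 Also: probe is lysate of COS7 cells overexpressing human LULL1; score merges per-feature 667 nm fluorescence with signal-to-noise.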 Conditions: small-molecule microarray, hLULL1 lysate binding, 635 nm fluorescence; higher = more signal.
Chain of Torsin-1A-interacting protein 2 (Homo sapiens) (Q8NFQ8 whole entry, looked up): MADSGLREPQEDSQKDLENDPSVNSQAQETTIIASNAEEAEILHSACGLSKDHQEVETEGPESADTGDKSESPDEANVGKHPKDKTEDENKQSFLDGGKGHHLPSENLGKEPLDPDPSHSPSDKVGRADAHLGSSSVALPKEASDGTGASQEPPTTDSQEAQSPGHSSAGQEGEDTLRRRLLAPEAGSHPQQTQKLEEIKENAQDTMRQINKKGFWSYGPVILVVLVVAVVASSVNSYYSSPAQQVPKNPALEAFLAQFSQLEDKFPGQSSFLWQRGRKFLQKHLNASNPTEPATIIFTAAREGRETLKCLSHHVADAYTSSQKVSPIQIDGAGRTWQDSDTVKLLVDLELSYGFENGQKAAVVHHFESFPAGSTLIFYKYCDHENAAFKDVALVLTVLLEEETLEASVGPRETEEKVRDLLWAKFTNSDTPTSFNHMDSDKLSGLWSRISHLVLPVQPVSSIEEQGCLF
Experiment [16] in a line: optical density change of DRC41 E. coli – strain DRC41, OD650, 24 h, E. coli filamentation project, primary screen (AID 1093).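 Also: MC1000 strain lacking acrAB efflux and sulA so SOS filamentation is blocked; test concentration not given here.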 As to conditions: E. coli DRC41 growth, higher = more signal, called active from +8 up or from −8 down.
A short description of experiment [17]: probe aLefty2 binding to arrayed compounds – biochemical, biotinylated probe, 635/667 nm fluorescence, primary screen (AID 1094).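 Also: score merges spot fluorescence near 667 nm with spot signal-to-noise ratio.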 Conditions: small-molecule microarray, higher = more signal.
The subject of experiment [18] is Noggin (protein binding on small-molecule microarray). As to the kind of experiment: small molecules binding Noggin protein – biochemical, 635/667 nm fluorescence, primary screen (AID 1095).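 Also: score merges 667 nm feature fluorescence with signal to noise over triplicate slides.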 Conditions: 635 nm fluorescence, higher = more signal.
Experiment [19] deals with Neurogenic locus notch homolog protein 3 (Homo sapiens) (UniProt Q9UM47). Description: small molecules binding NOTCH3 protein – biochemical, 635/667 nm fluorescence, primary screen (AID 1096). Conditions: small-molecule microarray, 635 nm fluorescence, higher = more signal.
Chain of Neurogenic locus notch homolog protein 3 (Homo sapiens) (Q9UM47 whole entry, looked up): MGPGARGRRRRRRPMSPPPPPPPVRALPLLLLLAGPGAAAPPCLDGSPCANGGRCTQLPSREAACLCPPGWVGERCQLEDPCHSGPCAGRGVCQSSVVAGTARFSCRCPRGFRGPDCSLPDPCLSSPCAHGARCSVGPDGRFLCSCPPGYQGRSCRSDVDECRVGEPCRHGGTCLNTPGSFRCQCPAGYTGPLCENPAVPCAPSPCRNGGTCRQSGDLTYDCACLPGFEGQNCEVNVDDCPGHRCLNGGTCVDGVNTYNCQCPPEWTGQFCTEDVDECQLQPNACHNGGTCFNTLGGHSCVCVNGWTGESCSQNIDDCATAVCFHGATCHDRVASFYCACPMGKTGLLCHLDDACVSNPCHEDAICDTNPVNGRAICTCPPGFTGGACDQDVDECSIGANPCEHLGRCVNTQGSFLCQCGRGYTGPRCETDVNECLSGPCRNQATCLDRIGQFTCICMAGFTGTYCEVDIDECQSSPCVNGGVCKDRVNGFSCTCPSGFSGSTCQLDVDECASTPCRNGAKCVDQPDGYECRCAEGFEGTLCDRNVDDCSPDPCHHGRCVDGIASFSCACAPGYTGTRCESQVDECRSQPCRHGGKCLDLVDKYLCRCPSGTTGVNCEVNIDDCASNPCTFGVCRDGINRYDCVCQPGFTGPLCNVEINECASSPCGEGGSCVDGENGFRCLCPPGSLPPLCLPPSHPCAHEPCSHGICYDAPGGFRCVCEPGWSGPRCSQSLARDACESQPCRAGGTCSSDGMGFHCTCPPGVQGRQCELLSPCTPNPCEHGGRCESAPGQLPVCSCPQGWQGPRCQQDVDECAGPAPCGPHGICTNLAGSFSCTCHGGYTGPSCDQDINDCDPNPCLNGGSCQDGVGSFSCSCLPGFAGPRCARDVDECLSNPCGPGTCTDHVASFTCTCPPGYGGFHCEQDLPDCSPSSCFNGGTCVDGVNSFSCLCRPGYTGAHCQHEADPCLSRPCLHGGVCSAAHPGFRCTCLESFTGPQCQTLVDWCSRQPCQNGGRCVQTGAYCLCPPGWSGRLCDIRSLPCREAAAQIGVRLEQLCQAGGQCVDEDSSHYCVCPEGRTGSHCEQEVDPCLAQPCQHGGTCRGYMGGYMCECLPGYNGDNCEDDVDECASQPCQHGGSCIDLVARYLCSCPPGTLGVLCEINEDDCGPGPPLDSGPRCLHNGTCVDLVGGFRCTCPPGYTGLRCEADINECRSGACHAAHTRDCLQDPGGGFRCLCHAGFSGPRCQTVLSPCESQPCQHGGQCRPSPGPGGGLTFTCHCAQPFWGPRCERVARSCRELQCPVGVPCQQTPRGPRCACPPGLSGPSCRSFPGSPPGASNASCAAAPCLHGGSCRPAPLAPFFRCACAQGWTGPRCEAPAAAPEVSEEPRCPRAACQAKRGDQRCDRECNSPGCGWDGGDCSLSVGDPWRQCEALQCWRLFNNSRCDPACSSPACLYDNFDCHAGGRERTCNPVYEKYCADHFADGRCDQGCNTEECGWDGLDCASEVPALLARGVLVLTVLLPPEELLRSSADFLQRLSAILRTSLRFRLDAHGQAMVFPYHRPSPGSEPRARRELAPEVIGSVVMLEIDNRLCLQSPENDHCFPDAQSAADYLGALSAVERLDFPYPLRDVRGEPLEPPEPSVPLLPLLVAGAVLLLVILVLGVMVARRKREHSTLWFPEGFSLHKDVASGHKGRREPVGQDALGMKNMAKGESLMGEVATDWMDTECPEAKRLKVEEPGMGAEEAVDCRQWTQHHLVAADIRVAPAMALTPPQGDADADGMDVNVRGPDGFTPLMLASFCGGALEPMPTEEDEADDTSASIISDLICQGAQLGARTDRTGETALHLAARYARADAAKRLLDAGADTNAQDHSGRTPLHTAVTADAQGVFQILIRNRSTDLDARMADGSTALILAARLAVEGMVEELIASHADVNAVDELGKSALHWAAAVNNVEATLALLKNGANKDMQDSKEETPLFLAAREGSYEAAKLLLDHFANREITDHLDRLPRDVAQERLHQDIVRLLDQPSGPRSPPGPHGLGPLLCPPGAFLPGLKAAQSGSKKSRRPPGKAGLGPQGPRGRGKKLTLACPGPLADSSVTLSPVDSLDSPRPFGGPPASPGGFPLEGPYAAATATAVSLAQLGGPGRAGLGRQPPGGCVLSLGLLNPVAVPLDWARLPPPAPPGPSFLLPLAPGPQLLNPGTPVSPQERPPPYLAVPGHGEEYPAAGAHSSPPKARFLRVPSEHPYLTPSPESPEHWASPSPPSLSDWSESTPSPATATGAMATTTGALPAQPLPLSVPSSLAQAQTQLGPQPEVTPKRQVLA
Experiment [20] is described as follows: probe aEGFR binding to arrayed compounds – biochemical, biotinylated probe, 635/667 nm fluorescence, primary screen (AID 1097).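 Also: probe is a biotinylated anti-EGFR antibody binding compounds printed on slides; score combines fluorescence near 667 nm and signal to noise of each spot.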 As to conditions: small-molecule microarray, higher = more signal.

`CCCC[C@@H]1C[C@H]1[C@@H](NC(=O)c1ccc(C(F)(F)F)cc1)c1ccc(C(=O)OC)cc1`: the composite z-score in experiment [1] turned out to be 1.54; in [2], 2.4; in experiment [3] it was 0.589; in [4], 0.769; in [5], 0.587; in experiment [6], 0.311. Also, the composite z-score was 0.0521 in experiment [7]; 0.568 in experiment [9]; 2.46 in experiment [10]; 0.715 in [11]; 0.888 in experiment [15]; 0.293 in experiment [17]. For the same compound, the composite z-score in experiment [18] was 0.747; in experiment [19] it was 0.812; in experiment [20], 0.695. Further, the z-score was -2.69 (inactive) in experiment [8]; 0.119 (inactive) in [12]; -3.29 (inactive) in experiment [13]; -0.898 (inactive) in [14]; 0.255 (inactive) in experiment [16].
For `CCCCN1CC=CC23O[C@@H]4C=CCOC(=O)[C@@H]4[C@H]2C(=O)N(CCO)[C@@H]3C1=O` (stereo not given in full), the composite z-score is 1.37 in [1]; 0.0339 in experiment [2]; -0.168 in experiment [3]; -1.03 in [4]; -1.39 in [5]; 0.332 in [6]. The composite z-score in [7] was 0.695; in [9], -0.657; in experiment [10], -0.0645; in [11], -0.757; in experiment [15], 0.62; in experiment [17], 0.221. In addition, the composite z-score was -1.45 in experiment [18], -0.823 in experiment [19] and -0.327 in [20]. In addition, the z-score in [8] was 0.432 (inactive); in [12], -0.312 (inactive); in experiment [13] it was -0.706 (inactive); in experiment [14], -0.179 (inactive); in [16], -0.454 (inactive).
With `CC(=O)NCCCC[C@@H]1NC(=O)[C@H]2C[C@@H](C(=O)NCCCCCC[N+](C)(C)C)[C@@H](c3ccc(O)cc3)N2C1=O`, the composite z-score in experiment [1] was -0.383; in experiment [2], 0.808; in experiment [3], -0.144; in [4] it was -0.351; in experiment [5], -0.181; in experiment [6], 1.35. In addition, the composite z-score in [7] was 1.41; in experiment [9], -0.18; in experiment [10] it was -0.199; in experiment [11], 1.55; in experiment [15], 3.04; in [17], -0.0206. For the same compound, the values for the composite z-score in [18], in [19] and in experiment [20] were 1.46, 0.702 and -0.125, respectively. In addition, the z-score was 5.36 (inactive) in experiment [8]; -0.509 (inactive) in experiment [12]; 0.555 (inactive) in experiment [13]; -0.489 (inactive) in experiment [14]; 0.478 (inactive) in experiment [16].
`NC(=O)NCC#Cc1ccc2c(c1)[C@]1(C(=O)N2)[C@H](C(=O)Nc2nc3ccccc3s2)[C@H]2C(=O)O[C@H](c3ccccc3)[C@H](c3ccccc3)N2[C@@H]1c1ccc(OCCO)cc1`: the composite z-score in [1] was 0.155; in [2], -0.164; in experiment [3], 0.0526; in experiment [4], 0.331; in experiment [5], 0.614; in experiment [6], -0.029. Also, the composite z-score is -0.895 in experiment [7]; 0.99 in [9]; -0.347 in [10]; -0.006 in experiment [11]; 0.963 in experiment [15]; -0.0616 in experiment [17]. Also, the composite z-score in experiment [18] is 0.479; in [19], 0.353; in experiment [20], -0.138. The z-score in experiment [8] was 2.13 (inactive); in [12], 1.83 (inactive); in [13] it was 1.87 (inactive); in [14], 2.18 (inactive); in [16], 0.976 (inactive).
For the compound `COc1ccc([Si](C)(C)[C@H]2[C@H](CC(=O)N3Cc4ccccc4C[C@H]3CO)O[C@@]3(C(=O)N(Cc4cccc(N5C(=O)c6cccc7cccc5c67)c4)c4ccccc43)[C@@H]2C)cc1`, the composite z-score in experiment [1] was -0.581; in [2], 0.847; in [3], -0.0859; in [4], 0.539; in [5], 0.0297; in experiment [6], 0.997. Moreover, the composite z-score in experiment [7] is 1.03; in experiment [9], 0.487; in experiment [10], -0.648; in experiment [11] it was 1.56; in experiment [15], 2.14; in experiment [17] it was -0.173. The results for the composite z-score in experiment [18], in [19] and in [20] were 1.57, 1.13 and -0.122, respectively. Also, the z-score in experiment [8] is -2.61 (inactive); in [12] it was -0.0979 (inactive); in experiment [13], 0.39 (inactive); in experiment [14] it was 1.77 (inactive); in experiment [16], -0.0872 (inactive).
